Measurements taken from PubChem BioAssay (NCI).
The panel holds about 83,000 compounds, 20% with a hit somewhere; the sample as a whole holds those more often.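 Single-dose data. Exposure time 48 hours. Values below 10 considered active.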 Values without a mark were called inactive. Active and inactive are the calls of the source.

What was measured:
Assay in all cases: NCI-60 one-dose screen, 48 h (100 = growth as untreated, 0 = no growth, -100 = all killed)
Details in all cases: 10 µM unless noted
[1] = test system: SR leukemia
[2] = test system: RPMI-8226 leukemia
[3] = test system: OVCAR-8 ovarian
[4] = test system: OVCAR-5 ovarian
[5] = test system: OVCAR-4 ovarian
[6] = test system: SK-OV-3 ovarian
[7] = test system: IGROV1 ovarian
[8] = test system: OVCAR-3 ovarian
[9] = test system: HS 578T breast
[10] = test system: NCI/ADR-RES ovarian
[11] = test system: T-47D breast
[12] = test system: BT-549 breast
[13] = test system: MDA-MB-435 melanoma
[14] = test system: SW-620 colon
[15] = test system: MCF7 breast
[16] = test system: HCT-116 colon
[17] = test system: HCC-2998 colon
[18] = test system: KM12 colon

Compound | growth [1] | growth [2] | growth [3] | growth [4] | growth [5] | growth [6] | growth [7] | growth [8] | growth [9] | growth [10] | growth [11] | growth [12] | growth [13] | growth [14] | growth [15] | growth [16] | growth [17] | growth [18]
CO/N=C(/C)c1ccc(NC(=O)CSc2nnc(-c3ccncc3)n2-c2ccccc2)cc1 | 99.6% | 80.8% | 1.47% (active) | 79.5% | -30.7% (active) | 24.1% | 33.4% | 29.3% | -0.835% (active) | 0.0208% (active) | 17.4% | 6.99% (active) | 47% | 84.2% | 42% | 4.38% (active) | 82.3% | 61.9%
COc1cc(/C=C/C(=O)c2cccc(Nc3nc(Nc4ccccc4)nc(Nc4ccccc4)n3)c2)cc(OC)c1OC | 22.4% | -63.1% (active) | 27.2% | 78.8% | 67.4% | 90.3% | 37.3% | 44.9% | 50.3% | 40.6% | 42.2% | 64.2% | 68.8% | 35.4% | 22.9% | 15.1% | 16.7% | 52.7%
OCCNCCCOc1ccc2ncnc(Nc3ccc(Oc4cccc(C(F)(F)F)c4)c(Cl)c3)c2c1 | 5.48% (active) | -12.1% (active) | 32.1% | 72.8% | 5.48% (active) | 13.7% | -35% (active) | 3.15% (active) | 34.2% | 69.1% | 38.7% | 95.6% | -65.2% (active) | -84.2% (active) | -40% (active) | 12.7% | -75.1% (active) | 3.05% (active)
Cc1noc(C)c1C(=O)OCc1coc2ccccc2c1=O | 45.3% | 30.1% | 91.8% | 71.6% | 62.8% | 109% | 82.6% | 44.9% | 78.3% | 90.7% | 28% | 69.2% | 59.8% | 32.1% | 49.6% | 41.4% | 105% | 95.8%
C#CCOc1cccc(Nc2ncnc3ccc(NC(=O)CCl)cc23)c1 | -42.1% (active) | -50.9% (active) | -4.18% (active) | -70.1% (active) | -33.9% (active) | 20.1% | -57.2% (active) | -74.8% (active) | 24.5% | -1.49% (active) | -39.1% (active) | -68.9% (active) | -2.66% (active) | -27.1% (active) | -20.1% (active) | -51.3% (active) | -61.9% (active) | -51.4% (active)
COc1ccc(-c2cn(-c3cc(OC)c(OC)c(OC)c3)c(=O)n2C(C)=O)cc1 | 22.2% | 95.9% | 94.5% | 84.5% | 84.9% | 104% | 77.7% | 109% | 93.4% | 98.5% | 73.9% | 83.5% | 79.4% | 96.2% | 89% | 85% | 84.3% | 93.3%
COc1cccc([C@H]2c3[nH]c4ccccc4c3C[C@H]3C(=O)N(CCCCCCC(=O)NO)CC(=O)N23)c1 | 4.26% (active) | 14.6% | 65.6% | 62.1% | 62% | 77.1% | 64.4% | 64.7% | 59.6% | 91.1% | 31.5% | 77.9% | 61.2% | 57.4% | 53.7% | 35.3% | 68.2% | 78.9%
O=C(c1cc2ccccc2o1)c1nn(-c2ccccc2)/c(=N/N=Cc2cn(-c3ccccc3)nc2-c2cc3ccccc3oc2=O)s1 | 72.7% | 90.9% | 97.5% | 105% | 93.3% | 127% | 99.1% | 100% | 99.8% | 96.5% | 92.9% | 108% | 81.1% | 97.1% | 83.1% | 89.8% | 104% | 96.5%
Cc1nc2ncnc(Cl)c2[nH]1 | 98.3% | 82.4% | 95.4% | 109% | 106% | 105% | 106% | 108% | 110% | 108% | 95.7% | 105% | 105% | 103% | 91.3% | 84.3% | 98.6% | 102%
O=C(CCCCCCN1CC(=O)N2[C@H](c3cc(Br)cs3)c3[nH]c4ccccc4c3C[C@H]2C1=O)NO | 17.2% | 11.8% | 28% | 38% | 63% | 61.9% | 40.7% | 38.4% | 44.8% | 78.9% | 17.3% | 68.1% | 22.6% | 8.76% (active) | 33.2% | 13% | 75.1% | 47.2%
O=C1c2cccnc2C(=O)c2c1c(C(=O)NCCCN1CCCCC1)c1ccccn21 | -15.3% (active) | -10.9% (active) | -13.3% (active) | -0.385% (active) | -88% (active) | -15.7% (active) | -43.4% (active) | -34.8% (active) | 36.3% | -15.5% (active) | -48.6% (active) | 13.7% | -80.5% (active) | -66% (active) | -49.5% (active) | -57.6% (active) | -56.7% (active) | -17.8% (active)
Oc1c(Cl)cc(Cl)c2ccc(Cn3cc(-c4ccc(C(F)(F)F)cc4)nn3)nc12 | -16.8% (active) | 0.831% (active) | 70.7% | 88.7% | 62.2% | 104% | 78.9% | -16.1% (active) | 87.7% | 100% | 55.4% | 77.7% | 59.5% | 7.74% (active) | 29.4% | 8.81% (active) | 105% | 101%
COc1ccc(C(=O)Nc2ncc(Cc3cccc(Cl)c3)s2)cc1OC | 17% | 21.3% | 35.6% | 49.3% | 60.2% | 34.9% | 40.2% | 7.51% (active) | 30.9% | 20.9% | 3.79% (active) | 50.7% | 0.543% (active) | 27.4% | 11% | 27.2% | 16.9% | 18%
C#CCOc1ccc2ncnc(Nc3cccc(NC(=O)C=C)c3)c2c1 | 17.1% | 80.2% | 45.8% | 89.6% | 76% | 60.6% | 33.8% | 60.6% | 67.3% | 80.2% | 70.6% | 46.6% | 69.1% | 90.3% | 60.5% | 74.4% | 90.8% | 83.5%
Cc1ccc(C(C(N)=O)C(C(N)=O)c2ccccc2)cc1 (stereo unspecified) | 92% | 95.4% | 103% | 114% | 115% | 114% | 105% | 114% | 124% | 122% | 112% | 113% | 109% | 105% | 112% | 101% | 112% | 105%
N=C(N)c1ccc(-c2ccc(-c3ccc(F)cc3)o2)o1 | -8.15% (active) | -2.26% (active) | 5% (active) | 58.4% | 62% | 28.1% | 44.9% | 7.31% (active) | 30.5% | 22.6% | 21.4% | 55.3% | -76.9% (active) | -36.7% (active) | 10.5% | 2.27% (active) | 18.4% | 7.92% (active)
O=C1c2c(c3c4ccc(Br)cc4oc3c3[nH]c4ccccc4c23)C(=O)N1O | 8.52% (active) | 3.91% (active) | 47.6% | 95.9% | 66% | 79.1% | 25.3% | 21.3% | 18% | 56.2% | 11.8% | 27.6% | 19.1% | 37.3% | 22.4% | 17.9% | 66.9% | 17.1%
